This is part of a sample that, as a whole, favours compounds with a hit. Of some 83,000 tested, about 20% had one in any assay.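 Testing used 96-well plates and a 48-hour single-concentration exposure. Example: -40 means 40% of the starting cells died.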 Activity calls are given as the source filed them. The calls were made as follows: active = growth percent below 10; inactive = the rest.

For the experiment, the system named is T-47D breast. Description: NCI-60 one-dose screen, 48 h (100 = growth as untreated, 0 = no growth, -100 = all killed). The following applies: 10 µM unless noted.
For the molecule `Cc1cc(N2CCN(C)CC2)nc(N(CCNc2ccnc3cc(Cl)ccc23)Cc2ccco2)n1`, the growth is 40.4% (inactive).

As to `COc1cc2c3c(c4c5ccccc5[nH]c4c2c(OC)c1OC)C(=O)N(O)C3=O`, the growth is 19.5% (inactive).

On to `COc1ccc(C2NC(=O)Nc3ccccc32)c(OC)c1` (stereo not drawn), for which the growth is 91.4% (inactive). With `C/C(=N\Nc1cc(C)c2cc(C)ccc2n1)c1ccccn1`, the growth was -50.4% (active). Regarding `CC(C)=CCC[C@](C)(O)[C@H]1CC[C@]2(C)[C@@H]1CC[C@@H]1[C@@]3(C)C/C(=C/c4ccc(Br)cc4)C(=O)C(C)(C)[C@@H]3CC[C@]12C`, the growth is 64.3% (inactive). As for `CCOC(=O)N1CCN(CCCCOc2ccc(C(C)(C)CC)cc2)CC1`, the growth is 79.7% (inactive).

Take `COC(=O)CCCCCn1c2ccccc2c2c3c(c4c5ccccc5[nH]c4c21)C(=O)N(O)C3=O`: the growth was 21.6% (inactive).

Regarding `Fc1ccc(Nc2nnc(-c3ccc(Cl)cc3)o2)cc1`, the growth was 66.2% (inactive). Regarding `C/C(=N\Nc1ccc2ccccc2n1)c1ccccn1`, the growth is 19.8% (inactive). With `C=C1C(=O)O[C@H]2[C@H]1CC/C(Cn1cc(-c3ccc(F)cc3)nn1)=C\CC[C@@]1(C)O[C@@H]21`, the growth was -48.1% (active). Take `CSc1ccc(N(C)c2nc(C)nc3c2CCC3)cc1`: the growth was 64.5% (inactive). As to `Cc1ccc(-c2nc([P+](c3ccccc3)(c3ccccc3)c3ccccc3)c(N3CCOCC3)o2)cc1`, the growth was -20.4% (active).

Consider `Fc1ccc2c(c1)c(-c1nc(-c3c[nH]c4ncccc34)cs1)cn2CCCN1CCCCC1`, for which the growth is 67.5% (inactive). The figure for `CCCC1CCCCN1C(=O)OCC(C)C` (stereo not drawn) is 104% (inactive). As for `Cc1ccc(-c2nc3ccc(Cl)cc3c(=O)n2N2C(=O)CSC2c2ccccc2Cl)cc1` (stereo not drawn), the growth was 75.8% (inactive). In the case of `Nc1ccc(Br)cn1`, the growth was 98.7% (inactive).

Take `COc1ccc(-c2nc(SCC(=O)Nc3ccc(C(C)=O)cc3)[nH]c(=O)c2C#N)cc1`: the growth was 89.4% (inactive). The figure for `Nc1ccc(Cl)cn1` is 86.7% (inactive); for `CCN1CCN(c2nc(C)cc(N(CCCNc3ccnc4cc(Cl)ccc34)Cc3ccco3)n2)CC1` it is 68.4% (inactive). In the case of `CCc1ccccc1NC(=O)c1sc2nc3c(cc2c1N)CCCC3`, the growth is 34.6% (inactive). For `N#CCCCCCn1c2ccccc2c2c3c(c4c5ccccc5n(CCCCCC#N)c4c21)C(=O)N(O)C3=O`, the growth is 75.7% (inactive). For the molecule `CCC(=O)c1c(C)[nH]c(C)c1C`, the growth is 104% (inactive). The figure for `O=C1NC(=Nc2ccc(S(=O)(=O)Nc3nccs3)cc2)S/C1=C\c1coc2ccccc2c1=O` is 97.1% (inactive); for `O=C(NC(Cc1cn(Cc2ccccc2)cn1)C(=O)O)OCC1c2ccccc2-c2ccccc21` (stereo not drawn) it is 112% (inactive); for `Cn1cc(-c2csc(-c3c[nH]c4ccc(F)cc34)n2)c2cccnc21` it is 44.3% (inactive). The figure for `O=C1C(=O)N(CCCCn2cc(-c3ccccc3)nn2)c2ccccc21` is 93.4% (inactive); for `CCCCC(=O)OC1CCCCC1C` (stereo not drawn) it is 95.2% (inactive). In the case of `Cc1ccc(N(CC(=O)Nc2ccc(S(=O)(=O)NC3CCN(C)CC3)cc2)S(=O)(=O)c2ccc(Cl)cc2)cc1`, the growth is 58.4% (inactive). `COc1ccc2c(c1)C(Br)=C(CCO)C2c1ccccc1` (stereo not drawn): the growth is 54.3% (inactive). `C#Cc1cc2c(N)c(C(=O)c3cc(OC)c(OC)c(OC)c3)[nH]c2cc1OC`: the growth was 25.7% (inactive). Regarding `COc1cnc2c(c1)C(=O)c1c-2n(CCCNC2=NCCS2)c(=O)c2cc([N+](=O)[O-])ccc12`, the growth is 14.4% (inactive).

`CN1CCN(CC#CCn2c3c(c4ccccc42)C[C@]2(C)[C@H]4CC[C@@H]5[C@H]6[C@H]7OC(=O)[C@@]6(CCC7(C)C)CC[C@@]5(C)[C@]4(C)CC[C@H]2C3(C)C)CC1`: the growth was 104% (inactive). As for `Cc1nc([P+](c2ccccc2)(c2ccccc2)c2ccccc2)c(Sc2sc(-c3ccccc3)nc2[P+](c2ccccc2)(c2ccccc2)c2ccccc2)o1`, the growth was 4.85% (active). With `CN(CSc1ccc(Cl)cc1)c1ccc(CSc2ccc(Cl)cc2)cc1`, the growth is 48.6% (inactive).

Regarding `O=S(=O)(NCCNc1cc(-c2cn(-c3ccccc3)nc2-c2cccc(O)c2)ccn1)c1ccc(F)cc1`, the growth is 7.88% (active).

On to `O=C1CNCCN1`, for which the growth is 110% (inactive). Take `COc1ccc(O)c(-c2cc(-c3ccc(Cl)cc3)c(C#N)c(=O)[nH]2)c1`: the growth is 57.3% (inactive). The figure for `CCN(CC)c1ccc(/C=C/c2cc(C)c3ccccc3n2)cc1` is 44% (inactive).
